Data from PubChem BioAssay (NCATS).
“And” between values parts separate entries of the source, which are not always exact repeats. Equal values may be shown once. Records with an inconclusive call do not appear. Entries that show only a call come without a potency. More than one record can exist for a structure, and the calls need not agree. The source made the active and inactive calls. Calls follow the shape of the dose curve; as a rule, active = well fitted inhibition curve with a large enough effect; inconclusive = small, poorly fitted or top-dose-only effect; inactive = no such curve, though single readings can be large or run the other way.

Assay: P-glycoprotein substrates identified in KB-3-1 adenocarcinoma cell line, qHTS therapeutic library screen (AID 1346986); also: nearly all actives have a fitted effect of over 60% in size;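 also: potency is for cytotoxicity meaning loss of cell viability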
Details: KB-3-1 parental cells viability, CellTiter-Glo, 72 h; series mostly up to 44.5 µM
Protocol: The ATP-binding cassette transporters P-glycoprotein (P-gp) is known to limit brain penetration of many chemotherapy drugs. […] We used the CellTiter-Glo viability assay to test library compounds against the parental KB-3-1 human cervical adenocarcinoma cell line and the colchicine-selected sub-line KB-8-5-11 that over-expresses P-gp. KB-8-5-11 cells were also tested in the presence of a P-gp inhibitor (tariquidar) to assess reversability of transporter-mediated resistance. Of the tested compounds, a total of 90 P-gp substrates were identified including 55 newly identified P-gp substrates. Substrates were confirmed using an orthogonal killing assay against HEK-293 cells transfected with P-gp. As exemplars, we confirmed that AT7159 (cyclin-dependent kinase inhibitor); AT9283, (Janus kinase 2/3 inhibitor); ispinesib (kinesin spindle protein inhibitor); gedatolisib (PKI-587, phosphoinositide 3-kinase/mammalian target of rampamycin inhibitor); GSK-690693 (AKT inhibitor); and KW-2478 (heat shock protein 90 inhibitor) were substrates , and direct ATPase stimulation was assessed. ABCG2 was also found to confer high levels of resistance to AT9283, GSK-690693 and gedatolisib, while ispinesib, AT7519 and KW-2478 were weaker substrates.
The HeLa derivative cell line, KB-3-1, and its colchicine-selected, P-gp-overexpressing subline, KB-8-5-11 were maintained in DMEM with 10% FCS and Pen/Strep with glutamine at 37 degree C in 5% CO2. For KB-8-5-11 cells, colchicine was added to the medium at a concentration of 100 ng/mL. HEK-293 cells transfected with empty vector (pcDNA) or vector containing human ABCB1 (MDR-19) or ABCG2 (R-5) have been described previously (Robey, Lin, Qiu, Chan & Bates, 2011) and were maintained in EMEM supplemented with 10% FCS, Pen/Strep and glutamine with 2 mg/ml G418 to select for the expression of the transporter. Cultures were confirmed to be free of mycoplasma infection using the MycoAlert Mycoplasma Detection Kit (Lonza, Walkersville, MD). For the screen, assay medium was identical to culture medium except for KB-8-5-11 where colchicine was excluded from the medium.
All cell lines were plated into 1536-well plates at 500 cells/well in 5 uL media. Compounds were then pinned in dose-response using a 1536-head pin tool (Kalypsis, San Diego, CA) and plates were incubated at 37 degree C in 5% CO2 for an additional 72 h. CellTiter-Glo reagent (Promega) was dispensed into the wells, incubated for 5 min and luminescence was read on a ViewLux instrument (Perkin-Elmer). Cytotoxic compounds were defined as those that yielded a curve class of -1.1, -1.2, -2.1, -2.2, -2.3, or -2.4, a maximum response of >50% and an AC50 of < 10 uM. Cherry-picked hits from screening analysis were tested with both the KB pair of cell lines, and the pcDNA (empty vector control) and MDR-19 (P-gp overexpressing) pair were tested, in the absence and presence of tariquidar.
Potency is read from the fitted curve at half-maximal effect.

Structure (SMILES)	Potency	outcome
N#CC(=Cc1ccc(O)c(O)c1)C(=O)NCc1ccccc1	inactive	–
Cc1cc(C(=O)NOCCO)c(Nc2ccc(I)cc2F)n(C)c1=O	inactive	–
CC1(C)[C@H](O[C@H]2O[C@H](C(=O)O)[C@@H](O)[C@H](O)[C@H]2O[C@@H]2O[C@H](C(=O)O)[C@@H](O)[C@H](O)[C@H]2O)CC[C@@]2(C)[C@H]1CC[C@]1(C)[C@H]2C(=O)C=C2[C@H]3C[C@@](C)(C(=O)O)CC[C@]3(C)CC[C@]21C	inactive	–
CC1(C)O[C@@H]2C[C@H]3[C@@H]4CCC5=CC(=O)C=C[C@]5(C)[C@@H]4[C@@H](O)C[C@]3(C)[C@]2(C(=O)CO)O1	inactive	–
O=C(Nc1ccc(Oc2ccnc3[nH]ccc23)c(F)c1)c1cccn(-c2ccc(F)cc2)c1=O	inactive	–
C[C@@H]1[C@H](C)CC[C@]2(C(=O)O)CC[C@]3(C)C(=CC[C@@H]4[C@@]5(C)C[C@@H](O)[C@H](O)[C@@](C)(CO)[C@H]5CC[C@]43C)[C@@H]12	inactive	–
OC[C@@H](O)[C@@H](O)[C@H](O)[C@@H](O)CO	inactive	–
NC1=N[C@H]2[C@H](CS[C@H]2CCCCC(=O)O)N1	inactive	–
COC(=O)[C@@H]1CC2=CC(=O)CC[C@]2(C)[C@@]23O[C@@H]2C[C@@]2(C)[C@H](CC[C@@]24CCC(=O)O4)[C@@H]13	inactive	–
O=C(C[C@@H]1CC=CCCC(=O)O[C@H](c2ccccc2)CNC1=O)NCc1ccc(Cl)cc1	inactive	–
CCc1ccc(C(=O)Nc2cc(CN3CCN(C)CC3)cc(C(F)(F)F)c2)cc1C#Cc1cnc2ccnn2c1	4.11 µM (active)	–
CC(=O)O[C@]1(C(C)=O)CC[C@H]2[C@@H]3C=C(C)C4=CC(=O)CC[C@]4(C)[C@@H]3CC[C@@]21C	inactive	–
O=C(O)c1ccc(Nc2ncc3c(n2)-c2ccc(Cl)cc2C(c2c(F)cccc2F)=NC3)cc1	0.82 µM (active)	–
Cc1ccc(O)c(C(CCN(C(C)C)C(C)C)c2ccccc2)c1 (stereo not given)	inactive	–
CC(=O)N1CCN(c2ccc(OCc3nn(C)c(C)c3-c3cccc4c(CCCOc5cccc6ccccc56)c(C(=O)O)n(Cc5cccnc5)c34)cc2)CC1	inactive	–
CC(=O)N[C@@H]1[C@H](O[C@@H]2c3ccc(c(Cl)c3)Oc3cc4cc(c3O[C@H]3O[C@H](CO)[C@@H](O)[C@H](O)[C@H]3NC(=O)CCCCCCCC(C)C)Oc3ccc(cc3Cl)C[C@H]3NC(=O)[C@H](N)c5ccc(O)c(c5)Oc5cc(O)cc(c5)[C@H](NC3=O)C(=O)N[C@H]4C(=O)N[C@H]3C(=O)N[C@@H]2C(=O)N[C@@H](C(=O)O)c2cc(O)cc(O[C@H]4O[C@H](CO)[C@@H](O)[C@H](O)[C@H]4O)c2-c2cc3ccc2O)O[C@H](CO)[C@@H](O)[C@@H]1O	inactive	–
CCCCCCCCCCCCc1ccc(S(=O)(=O)Nc2nncs2)cc1	inactive	–
CON=C(C(=O)N[C@@H]1C(=O)N2C(C(=O)O)=C(Cn3ccc(=N)n3CCO)CS[C@H]12)c1csc(N)n1	inactive	–
Cc1coc2c1C(=O)C(=O)c1c-2ccc2c(C)cccc12	inactive	–
CC(=O)C1=C(O)C=C2Oc3c(C(C)=O)c(O)c(C)c(O)c3C2(C)C1=O (stereo not given)	inactive	–

Structure (SMILES)	Potency	outcome
CC(C)N(CC[C@H](c1ccccc1)c1cc(CO)ccc1O)C(C)C	inactive	–
N#Cc1c(NC(=O)c2cccc3ccccc23)sc2c1CCCC2	0.366 µM (active)	–
CCN1CCN(C(=O)N[C@H](C(=O)N[C@@H]2C(=O)N3C(C(=O)O)=C(CSc4nnnn4C)CS[C@@H]23)c2ccc(O)cc2)C(=O)C1=O	–	inactive [at 9.29 µM]
C=CC[C@@H]1C=C(C)C[C@H](C)C[C@H](OC)[C@H]2O[C@@](O)(C(=O)C(=O)N3CCCC[C@H]3C(=O)O[C@H](C(C)=C[C@@H]3CC[C@H](O)[C@H](OC)C3)[C@@H](C)[C@@H](O)CC1=O)[C@@H](C)C[C@@H]2OC	inactive	–
COc1cc2ncnc(Nc3cccc(Br)c3)c2cc1OC	inactive and 18.4 µM (active)	–
OCc1ccccc1O[C@@H]1O[C@H](CO)[C@H](O)[C@H](O)[C@H]1O	inactive	–
O=C(O)C=Cc1ccc(Cn2ccnc2)cc1	inactive	–
Nc1ccc(C(=O)Nc2cccc(-c3nc(N4CCOCC4)c4oc5ncccc5c4n3)c2)cn1	inactive and 13 µM (active)	–
CNC(=O)Nc1ccc(-c2nc(N3CC4CCC(C3)O4)c3cnn(C4CCC5(CC4)OCCO5)c3n2)cc1	0.0411 µM (active)	–
CCCCC(=O)O[C@]1(C(=O)CO)[C@@H](C)C[C@H]2[C@@H]3CCC4=CC(=O)C=C[C@]4(C)[C@@]3(F)[C@@H](O)C[C@@]21C	inactive	–
CCc1cc(C(C)=NOCc2ccc(C3CCCCC3)c(C(F)(F)F)c2)ccc1CN1CC(C(=O)O)C1	inactive	–
COc1ccc([C@@H]2CNC(=O)C2)cc1OC1CCCC1	inactive	–
CC1=C(C(=O)Nc2cc3cn[nH]c3cc2F)C(c2ccc(Cl)cc2F)N=C(c2ccnc(Cl)c2)N1 (stereo not given)	20.6 µM (active)	–
CCOC(=O)N1CCN([N+]([O-])=NOc2ccc([N+](=O)[O-])cc2[N+](=O)[O-])CC1	inactive	–
Cc1ccc2nc(NCCN)c3ncc(C)n3c2c1	5.17 µM (active)	–
O=C(O)CCCCC(CCSCc1ccccc1)SCc1ccccc1 (stereo not given)	inactive	–
CN[C@H]1[C@@H](O)[C@@H]2O[C@@H]3O[C@H](C)CC(=O)[C@]3(O)O[C@@H]2[C@@H](NC)[C@H]1O	inactive	–
Cc1ccccc1C(=O)Nc1ccc(C(=O)N2CCCC(O)c3cc(Cl)ccc32)c(C)c1 (stereo not given)	inactive	–
Cc1cnc(Nc2ccc(N3CCN(C)CC3)cc2)nc1Nc1cccc(S(=O)(=O)NC(C)(C)C)c1	3.26 µM (active)	–
C=Cc1c(C)c2cc3nc(cc4[nH]c(cc5nc(cc1[nH]2)C(C)=C5CCC(=O)O)c(CCC(=O)OC)c4C)[C@@]1(C)C3=CC=C(C(=O)OC)[C@H]1C(=O)OC	inactive	–
